# Data taken from the supplement of paper PMC11417369.
# Whole data set: some 25,000 sequences, median “ln(normalized median fluorescence intensity)” near 6.7, cut for the highest 2% near 10. The list comes from a sample in which the highest values are over-represented; it also holds similar and randomly drawn sequences.
# Tested on: PfHDP1 homeodomain (GST-tagged)
# Assay: gcPBM binding intensity (ln(normalized median fluorescence intensity)); higher = stronger DNA binding
# Method in brief: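 After 1 h on an Agilent 4 × 180k array of primer-extended double-stranded 36-bp intergenic genomic probes and negative controls, bound GST-tagged P. falciparum DNA-binding domains were detected with Alexa488 anti-GST antibody and scanned at 488 nm. The domains had been expressed in E. coli, and binding took place in 1× PBS with 1% milk, 0.2 mg/ml BSA, 0.5% salmon testes DNA and 0.03% Triton X-100. Binding intensity is the highest Masliner-normalised natural-log median intensity across replicate spots of either probe orientation.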
row,Sequence,gcPBM binding intensity (ln)
1,TATATATATATGTGCACACATATATAATATGTATAA [CACACA_site715],10.1
2,TTTTTTTTTTTTTTTGCACACTATATTTAATATAAG [CACACA_site2444],9.31
3,ATTATGCACCAACACACACACACACCCCTAAAAAAT [CACACA_site2568],11.5
4,TATTCATGCATATACACACACATATATTTATATTTT [CACACA_site7786],7.08
5,AAAAAAAATGGATGATCACACACTTCATAAAAATTG [CACACA_site2213],6.14
6,TCATACATTTTCCTTGCACACATTTATAATTAATGT [CACACA_site614],8.95
7,TTTTTTTGTTAAAAGGTGCTAATATATATAAGTGCT,6.62
8,TATAAAAATAATATTACACACATGTAAAATGGGGGT [CACACA_site9071],7.03
9,ATATTTAAACGATGGTGTACATATATTACAAGTTGT [XGTACX_site1743],7.03
10,TTTTTCCCCCTTTTTTTGATTTTTATCTTAATTCTA [TGCATGCA_negctrl_site287],5.85
11,AAAAATAAAAGGTGTGCACACAAAAATATATATATA [CACACA_site8507],10.7
12,ATAAAAATCAAAAAAAATACATAATAGTAATAATAA [GTGCAC_negctrl_site481],6.42
13,TAATAAAAAAAGTGCACACACATAATATTTATATAT [CACACA_site7548],8.75
14,TTTTATCTTTTTTTATTTTAATGTATTATTTTTATG [XGTACX_negctrl_site24],6.61
15,ATGTATGTTTGTTATGCACACAAATGCATCTTATTT [CACACA_site8861],10.3
16,AATATAAACAGACACACACACATATAGATTTATATT [CACACA_site7382],6.8
17,TTTTTAAAAATATACACACACAGATATTATATATAT [CACACA_site786],6.94
18,ACACATACACATTAGGTGCACATAATTCAATATTAC [GTGCAC_site9862],10.6
19,TTAATACATATATATATATTATATATATATATATAT [TGCATGCA_negctrl_site177],8.89
20,AATATAAAATAATGCACACATAAACAAAAAATCAAA [CACACA_site1371],10.4
21,ATATTCTTCTAAAGGCGTACATCTACATTTATGAAA [XGTACX_site2145],6.28

row,Sequence,gcPBM binding intensity (ln)
1,TATATACATATATATACACACATATATATATTTTAT [CACACA_site3788],6.65
2,AAATAAATCTTATGCACACAAATAATTAATTAAACA [CACACA_site1693],10.7
3,TGTGCACATAATTAGTGTACATTTTTTATTTAGACA [XGTACX_site317],10.1
4,AATATTTTAATGCACACACACAAAAAAAAAAAAAAA [CACACA_site7374],10.7
5,CATGTGCATATTAAATGTACATATATACATATATAC [XGTACX_site857],10.2
6,AACAACTATTAATTTACACACATGTATATATTTTAC [CACACA_site3116],6.82
7,TCCAATTGTTCTAGTGTGCACATAAATAAATCTCAT,11
8,AAAATATAAATTCATGTGCACATATATATTTTGTTA [GTGCAC_site9782],10.7
9,ATTTATATTATAATATGTACACAAAAAAAATTAGGA [XGTACX_site565],6.91
10,AAATATCTACATATTTGTACATATTTATACATATTT [XGTACX_site6300],6.12
11,AAAAAAAAATACAAAATAGCAATAAATACACAAACG [GTGCAC_negctrl_site707],7.12
12,ATCATATTTATATTGGTGCATTATGCATGAAATTTA [GTGCAC_site9571],10.6
13,AACAAATAAAAAAAAATAAAAATAAAAATAAAAAAA [XGTACX_negctrl_site451],6.36
14,TTATATTTTCAGAATAGTACACATATATACATATAT [XGTACX_site2519],6.46
15,CCCATGCATTTTTGCACACACATATATATATAAATA [CACACA_site1430],10.8
16,ATATCTATAATAAATACACACATTTATATAGATAAA [CACACA_site7518],6.38
17,AAAAAAATAAATAAATGTACACATATATATATATAT [XGTACX_site4350],9.25
18,AATAATATTTATTTTTGTACATATGTGCATTATAAA [XGTACX_site3682],11.2
19,ATGAAACAGTAACATTGTACTTTTACAAAAAAATAA [XGTACX_site806],6.25
20,TTAATATTCCAGCTTTGTACATATATATATTATAAA [XGTACX_site7954],6.6
21,TTTTTTTTTAAAGAAAATAAAAATATGTACTTGACA [CACACA_negctrl_site1113],6.05

row,Sequence,gcPBM binding intensity (ln)
1,TACTTAATTATAAGGACATGCACAAAAGGAATTATT [TGCATGCA_site468],8.01
2,AAAAAAATGAAACACACACACACATATATATATATA [CACACA_site1043],9.32
3,TAACTTAATATTAATGCACACAATTTATATATATAT [CACACA_site3903],10.4
4,TATCTTACTTTTTGCACACACTAATATTATTGTTTA [CACACA_site4990],11.1
5,AAAGTAAAAAAAAAAACATGCACATATTTACTTTAT [TGCATGCA_site849],7.94
6,ATATTCTAAATAAAGGGTACACAAAAATAATTAAAG [XGTACX_site5529],6.9
7,TTCAAGATTTATTATACACACATATTAATATATATA [CACACA_site573],6.83
8,TACCAATGCATAACGGTGCAAAAAAATAAGGAATAA,10.3
9,TTATGTTCATTATATGCACACATATATATAAATGTA [CACACA_site8947],9.74
10,TATATAAAAAATAGGTGGTCAACTTAAATATTTTAT [XGTACX_site4495],6.46
11,ATTATTTATTATTTCTGTACGTATAAAAATAACATT [XGTACX_site1671],6.67
12,ATCAACATCTAACATTGTACATGTGATGTGTAAAAG [XGTACX_site547],6.69
13,GGAATATATATACATACACACATATATATATATATA [CACACA_site1666],9.32
14,CACACGCACGGACACACACACATATAAAATCTATAT [CACACA_site6428],7.73
15,CTTTATATATATTGCGTGCACATTTTTTTTTTTTTT,9.4
16,TTGGGTATTTTGTGCGCACACACATGCAAAAAGAAA [CACACA_site8299],9.63
17,TTTGAATATTCATATGCACACAAATTAATATACATA [CACACA_site8040],9.99
18,ACGCACGAAATAAATACATGCATATTGTAAAAATTA [TGCATGCA_site310],8.99
19,TCAACAAATAAACTTTGTACATATATACAAAATATA [XGTACX_site4447],6.27
20,GTGGACGAAATAGTTGTAAATTTATGTGCAAACCTC [XGTACX_negctrl_site564],11.2
21,CAAAATATTTTTATAACACACATATATAGAATGTGC [CACACA_site1145],6.34

row,Sequence,gcPBM binding intensity (ln)
1,TTTATCTAAATATGTGTGCACTCGTTAATTTTTTTT,10.8
2,CATTATGTCATAAATGCACACATATATATATACATA [CACACA_site8454],9.98
3,AATATAAAAATGCACACACACAAAAAAAAAAAAAAA [CACACA_site6546],9.21
4,TATTAATGCAAATGTTATATGTGCATACATAAATGT [CACACA_negctrl_site790],10.9
5,GTGAAATATGCAAACACACACGAGAAAAATGTATAT [CACACA_site7488],6.99
6,AAGAAAAACAATGAGATAAAGAAGAGAAAATATGTC [TGCATGCA_negctrl_site415],6.88
7,AATAATAAAAAAAGTGCACACACATAATATATATAT [CACACA_site9100],8.79
8,TATTTTTATATTTTTGCACACATTCTTTACTCTTCA [CACACA_site2211],10.6
9,AAAATAAGTAATTACTAATATATAAATTAATAATTA [CACACA_negctrl_site1602],5.84
10,TTAATTTTATTTTTTTGTACACATAAATATTATAAA [XGTACX_site4680],6.62
11,TATTTCTTTTGGTTGGTGCATAAAATAATACAATAT [GTGCAC_site9916],10.5
12,ATACGCACACATATATGTACATATTGTATATATATA [XGTACX_site3962],8.34
13,AAAAATATAATATAATGTACACAAAAAAAAAAATTC [XGTACX_site3657],6.63
14,TATATATATATATATGCACACATTTATACAATTTTA [CACACA_site2986],10.2
15,ATATACATATATATGGGTACATATATTAATATATAT [XGTACX_site8358],6.74
16,CATATATACAGTAACACACACAAAAAAATATGAATA [CACACA_site3996],6.91
17,TATTATTTAATCAAATGTACATAGAAAATGTATGTA [XGTACX_site4433],6.21
18,TATGTATAAATATATGCACACATATATATATTTATA [CACACA_site9150],9.35
19,AAAAACTTAATATTCACACATATATATATATATATA [CACACA_site5240],9.48
20,GAAAGAAATAAAGGTGGTACATAAATAAAAACTAAG [XGTACX_site4826],6.97
